L3MBTL1 block – inhibitors of human L3MBTL1 | Q9Y468 | AlphaScreen L3MBTL1–H3K9me1 peptide binding | Potency, µM (highest dose often 57.1 µM), for inactives: top-dose activity, negative = inhibition, actives largely listed as inhibitors | hit rate 0.66% among 230,000; also: % is scaled to controls: 0 for no effect and ±100 for the full control effect; nearly all actives have a fitted effect of over 60% in size
Target sequence (Q9Y468 whole entry, looked up): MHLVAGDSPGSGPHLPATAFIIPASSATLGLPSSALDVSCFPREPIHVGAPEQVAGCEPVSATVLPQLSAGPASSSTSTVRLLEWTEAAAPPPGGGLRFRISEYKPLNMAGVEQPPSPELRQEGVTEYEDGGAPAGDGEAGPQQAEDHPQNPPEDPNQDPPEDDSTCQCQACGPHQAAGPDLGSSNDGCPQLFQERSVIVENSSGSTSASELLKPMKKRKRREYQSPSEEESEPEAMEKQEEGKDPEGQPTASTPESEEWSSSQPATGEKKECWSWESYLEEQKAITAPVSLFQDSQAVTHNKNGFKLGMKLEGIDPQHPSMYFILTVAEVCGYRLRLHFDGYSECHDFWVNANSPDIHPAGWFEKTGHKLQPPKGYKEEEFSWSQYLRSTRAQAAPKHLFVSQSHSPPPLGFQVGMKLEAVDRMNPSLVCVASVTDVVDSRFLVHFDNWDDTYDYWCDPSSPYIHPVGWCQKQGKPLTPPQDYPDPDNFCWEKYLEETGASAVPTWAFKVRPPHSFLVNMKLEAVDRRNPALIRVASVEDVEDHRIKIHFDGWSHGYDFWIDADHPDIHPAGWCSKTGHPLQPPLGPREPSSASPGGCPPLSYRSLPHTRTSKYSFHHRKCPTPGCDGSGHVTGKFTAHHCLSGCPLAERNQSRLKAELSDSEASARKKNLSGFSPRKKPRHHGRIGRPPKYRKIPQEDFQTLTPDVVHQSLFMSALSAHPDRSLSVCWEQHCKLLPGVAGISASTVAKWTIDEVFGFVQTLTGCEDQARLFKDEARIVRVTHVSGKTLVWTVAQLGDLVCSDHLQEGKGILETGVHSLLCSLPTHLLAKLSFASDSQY
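L3MBTL1 50 nM + b-AHA-H3(1-15)K9me1 75 nM, 30 min RT; compound added, 30 min RT; streptavidin donor/Ni-chelate acceptor beads 10 ug/mL each final, 30 min RT dark; AlphaScreen read.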
HP1b chromo inh – inhibitors of HP1-beta chromodomain binding to methylated histone tails; AlphaScreen HP1-beta / biotin-H3K9me3 peptide binding; AID 540317; P83916; Potency, µM (top dose mostly 114 µM), without a hit: at the highest dose activity change, negative = inhibition, hits mostly inhibitors; hit rate 0.56% among 390,000; also: nearly all actives have a fitted effect of over 70% in size
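AlphaScreen: HP1-beta (50 nM) preformed 30 min with biotin-H3(1-18)K9me3 peptide (50 nM) in PBS pH 7.4, 0.01% Tween-20. Compound added for 30 min at RT, then streptavidin donor/nickel chelate acceptor beads (10 ug/mL) for 30 min.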
BAZ2B block – inhibitors of human BAZ2B bromodomain; Q9UIF8; AlphaScreen BAZ2B-H3K14Ac peptide displacement; Potency, µM (highest dose often 114 µM), for inactives: at the highest dose activity change, negative = inhibition, hits mostly inhibitors; hit rate 4.4% among 360,000; also: % is scaled to controls: 0 for no effect and ±100 for the full control effect; nearly all actives have a fitted effect of over 60% in size
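Protein-peptide AlphaScreen: BAZ2B 50 nM, b-H3K14Ac 50 nM, 1x PBS pH 7.4 + 0.01% Tween-20. Preincubation 30 min RT; cpd 30 min RT (top 110 uM); beads 20 min RT, light-protected.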
GLS inhibitor – glutaminase GLS (human) inhibition | AID 624170 | O94925 | hit rate 0.21% among 410,000 | GLS enzymatic activity, qHTS titration | Potency, µM (series often up to 45.5 µM), without a hit: at the top dose activity change, negative = inhibition, most hits filed as inhibitors; also: % is scaled to controls: 0 for no effect and ±100 for the full control effect
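hKGA; 45 mM KH2PO4 pH 8.2 + 0.02% Tween-20; cpd via pin tool; 1 mM Gln soln; GluOx/HRP/Amplex Red; RT 30 min; fluor. t0 & final.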
JMJD2A Tudor inh – blocks the human JMJD2A Tudor domain | O75164 | AlphaScreen JMJD2A-Tudor / H3K4me3 peptide binding | Potency, µM (highest dose often 114 µM), without a hit: top-dose activity change, negative = inhibition, hits mostly inhibitors | hit rate 4.4% among 390,000; also: % is scaled to controls: 0 for no effect and ±100 for the full control effect; nearly all actives have a fitted effect of over 50% in size
G9a inh – inhibitors of human histone lysine methyltransferase G9a. G9a H3K9 monomethylation, AlphaScreen, 2 h. Potency, µM (top dose mostly 102 µM), inactives show top-dose activity, negative = inhibition, most hits filed as inhibitors. hit rate 8.8% among 350,000. Q96KQ7. AID 504332; also: % is scaled to controls: 0 for no effect and ±100 for the full control effect; nearly all actives have a fitted effect of over 75% in size
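Readings reflect AlphaScreen signal from monomethyl-H3K9 antibody detection. HMT at 20 nM; substrate b-H3K9 500 nM; cofactor SAM 20 uM; 2 h RT reaction; compounds tested as titrations in qHTS with 15 min preincubation.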
Starred values were filed as active, the others as inactive; ? = inconclusive; nt = no result given; [ ] = another dose, or the depositor's remark. Rows were chosen to be rich in hits. Some 10% of all compounds tested hit in one or more screens of this group. Calls follow the shape of the dose curve; as a rule, active = well fitted curve in the direction sought with a large enough effect; inconclusive = small, poorly fitted or top-dose-only effect, or another doubt; inactive = no such curve, though single readings can be large; an effect the other way counts as inactive or inconclusive. Potency is read from the fitted curve at half-maximal effect.

SMILES	L3MBTL1 block	HP1b chromo inh	BAZ2B block	GLS inhibitor	JMJD2A Tudor inh	G9a inh
CCn1cc([N+](=O)[O-])c(C(=O)N2N=C(c3ccc(Cl)c(Cl)c3)CC2c2ccccc2O)n1 (stereo not given)	0%	-8%	?	14%	?	?
COc1ccc(CNC(=O)c2cc3sccc3n2Cc2ccc(C)cc2)cc1	nt	27%	-15%	1%	-20%	?
CC(=O)N1CCc2c(sc3c2c(=O)n(-c2ccc(C)cc2)c(=O)n3Cc2ccccc2C)C1	nt	-10%	-20%	-1%	?	-4%[59 µM]
Cc1ccc(Cl)cc1NS(=O)(=O)c1ccc2oc(=O)c3ncn(C)c3c2c1	nt	31%	-21%	-14%	6%	-10%[59 µM]
COc1cc(NC(=O)c2ccc3c(SCC(=O)O)c4c(nc3c2)CCC4)cc(OC)c1OC	nt	30%	89µM*	-4%	-17%	nt
O=Nc1c(-c2c(O)[nH]c3ccccc23)[nH]c2ccccc12	nt	nt	nt	nt	nt	8.9µM*
Cc1ccccc1-n1c(-c2ccc(Br)o2)n[nH]c1=S	nt	21%	nt	-1%	25µM*	nt
Cc1ccc(NC(=O)CN2C(=S)NC(C)(C)CC2C)cc1Cl (stereo not given)	11%	12%	-22%	-20%	-15%	16µM*
CCCCn1c(N)c(N(CC(C)C)C(=O)C2CCN(C(=O)c3ccc(Cl)cc3)CC2)c(=O)[nH]c1=O	5%	48%	-2%	1%	-5%	?
COc1ccc(N2CCN(CC(O)COc3ccc([N+](=O)[O-])cc3)CC2)cc1 (stereo not given)	2%	7%	-36%	6%	?	?
COc1cc2ccccc2cc1C(=O)N(CCN(C)C)c1nc2c(F)cc(F)cc2s1	nt	-18%	?	3%	?	32µM*
COc1cc(-c2nc(SCC(=O)Nc3ccc4c(c3)OCO4)c(-c3ccccc3)[nH]2)cc(OC)c1OC	nt	?	?	-13%	?	11µM*
O=C(Nc1ccc2oc(-c3cccnc3)nc2c1)c1ccc2c(c1)OCCO2	-2%	-3%	79µM*	0%	89µM*	14µM*
CCOc1ccccc1NC(=O)Cn1c(=O)oc2cc(Cl)ccc21	nt	16%	-4%	-11%	-16%	-34%[2.33 µM]
COC(=O)c1c(NC(=O)CN2C(=O)c3ccccc3C2=O)sc(Cc2ccc3c(c2)OCO3)c1C	0%	-8%	-6%	-10%	-2%	50µM*
COCCCn1c(=S)[nH]c2sc3c(c2c1=O)CCCS3	29%	27%	?	10%	-18%	4.5µM*
Cc1cccc(NC(=O)CSc2nccn2Cc2ccc(F)cc2)c1C	nt	12%[57 µM]	-34%	-1%	-18%	-3%[59 µM]
CCOC(=O)c1nnc(-c2ccccc2)nc1Sc1c(Cl)cccc1Cl	nt	-22%	?	-9%	?	40µM*
Cc1ccc(NC(=O)CSc2nc3ccccc3n2CC(=O)N2CCC(C)CC2)cc1C	nt	34%	-14%	-2%	-26%	3%[59 µM]
N#C/C(=N\Nc1ccc(Cl)cc1)C(N)=S	nt	-31%	?	18%	?	nt
O=C(Nc1ccccc1N1CCCCC1)C1CCN(C(=O)c2ccc(Cl)cc2)CC1	-7%	16%	-1%	-20%	-18%	?
COc1ccc(C(CNC(=O)Cn2c(=O)oc3ccccc32)N(C)C)cc1 (stereo not given)	nt	35%	-29%	21%	-6%	8.9µM*
CC1CC(C)(C)NC(=S)N1CCC(=O)N1CCc2ccccc21 (stereo not given)	-8%	20%	-12%	-2%	-4%	45µM*
Cc1ccc(CNC(=O)C(=O)NCC(c2cccs2)S(=O)(=O)c2cccs2)cc1 (stereo not given)	nt	19%	-4%	13%	-17%	6%[59 µM]
CCCN(C(=O)Nc1cn(CC(C)C)c(=O)c2ccccc12)c1ccc(F)cc1	nt	13%	7%[57.1 µM]	-6%	-11%	-29%[59 µM]
N#Cc1c2n(c3c(=S)nc[nH]c13)CCCCC2	-1%	-12%	-32%	3%	35µM*	nt
CCCC(=O)OCCNc1cc(Sc2nccn2C)c2nonc2c1[N+](=O)[O-]	-1%	-32%	-25%	1%	-16%	28µM*
CCc1nc(SC)ncc1C(=O)NCc1cccc(Br)c1	nt	60%	2%	-1%	5%	-4%[59 µM]
